In all, about 1,300 compounds went through this assay and about 980 (75%) were called active. Inconclusive results (about 4%) are left out. The list shows a part of the results.
These compounds were tested against Sulfhydryl oxidase 1 (Homo sapiens) (UniProt O00391) (assay: QSOX1 enzyme inhibitors, primary screen, biochemical, HyperBlu H2O2 luminescence, HTS (AID 1347420; note: values above 100% were filed as inconclusive)). Details: recombinant QSOX1, HyperBlu H2O2 luminescence; at 12.5 µM; stronger effect = higher value; active = any value above zero.
Sequence of Sulfhydryl oxidase 1 (Homo sapiens) (O00391 whole entry, looked up): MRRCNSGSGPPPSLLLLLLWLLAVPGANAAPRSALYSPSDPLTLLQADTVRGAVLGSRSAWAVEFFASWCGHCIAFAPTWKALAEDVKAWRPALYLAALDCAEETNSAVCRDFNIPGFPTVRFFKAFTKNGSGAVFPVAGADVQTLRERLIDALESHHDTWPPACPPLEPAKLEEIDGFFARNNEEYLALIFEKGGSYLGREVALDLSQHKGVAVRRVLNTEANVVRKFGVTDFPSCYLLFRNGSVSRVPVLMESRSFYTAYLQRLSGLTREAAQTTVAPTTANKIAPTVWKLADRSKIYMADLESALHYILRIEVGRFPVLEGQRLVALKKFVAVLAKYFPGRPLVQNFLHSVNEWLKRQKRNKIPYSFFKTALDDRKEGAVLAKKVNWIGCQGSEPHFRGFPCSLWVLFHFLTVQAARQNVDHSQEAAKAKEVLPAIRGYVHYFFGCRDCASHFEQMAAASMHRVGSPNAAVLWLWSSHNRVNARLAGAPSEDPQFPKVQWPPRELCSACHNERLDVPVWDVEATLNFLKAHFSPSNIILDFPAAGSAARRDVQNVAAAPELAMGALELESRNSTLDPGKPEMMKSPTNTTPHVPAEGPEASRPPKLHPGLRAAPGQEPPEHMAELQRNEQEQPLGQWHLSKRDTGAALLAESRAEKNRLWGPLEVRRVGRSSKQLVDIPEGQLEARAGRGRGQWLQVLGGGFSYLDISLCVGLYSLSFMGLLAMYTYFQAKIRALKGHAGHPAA

inhibition, active:
Cc1cccc(C)c1OCC(N)C(C)C (centres undefined) 15.4%
C[C@]12CC[C@@H]3c4ccc(O)cc4CC[C@H]3[C@@H]1CCC2=O 22.4%
Clc1ccc(N2CCN(Cc3cc4ccccn4n3)CC2)cc1 63.8%
C[C@@]1(C2CCCC2)Cc2cc(OCC(=O)O)c(Cl)c(Cl)c2C1=O 18.3%
O=C(O)c1cc([N+](=O)[O-])ccc1NCCCc1ccccc1 84.4%
COc1ccc(Cl)cc1C(=O)NCCc1ccc(S(=O)(=O)NC(=O)NC2CCCCC2)cc1 7.7%
COc1cc2nc(N3CCN(C(=O)C4CCCO4)CC3)nc(N)c2cc1OC (centres undefined) 8.6%
CCCc1c(-c2ccc(O)cc2)nn(-c2ccc(O)cc2)c1-c1ccc(O)cc1 68.4%
Cc1ccc(S(=O)(=O)NC(=O)NN2CCCCCC2)cc1 49.9%
N[C@@H](CCC(=O)N[C@H](CSN=O)C(=O)NCC(=O)O)C(=O)O 15.7%
CC1C(=O)N(C)C(=O)c2nc[nH]c21 (centres undefined) 2.6%
O=[N+]([O-])c1ccc(CSc2ncnc3c2ncn3[C@@H]2O[C@H](CO)[C@H](O)C2O)cc1 (some centres undefined) 33.9%
CCc1c(C(=O)NCCc2ccc(N3CCCCC3)cc2)[nH]c2ccc(Cl)cc12 13.2%
N[C@@H](Cn1ccc(=O)c(O)c1)C(=O)O 10.1%
OC[C@H]1O[C@H](n2cnc3c(N[C@H]4CCC[C@@H]4O)ncnc32)[C@H](O)[C@@H]1O 5.7%
N[C@@H](Cc1c[nH]c2ccccc12)C(=O)O 3.4%
O=C1NCc2c1c1c3ccccc3[nH]c1c1[nH]c3ccccc3c21 13.3%
Cc1cc(NC2CCCCC2)nc(-n2nc(C)cc2C)n1 6.3%
N[C@@H](CCCC(=O)O)C(=O)O 16.9%
COc1cc([C@@H]2c3cc4c(cc3[C@H](O)C3COC(=O)[C@@H]32)OCO4)cc(OC)c1OC (some centres undefined) 10.7%
Oc1cc2c(c(Cl)c1O)CCNCC2c1ccccc1 (centres undefined) 93.6%
Oc1ccc(/C=C/c2cc(O)cc(O)c2)cc1 78%
Nc1cc(=O)[nH]c(N)n1 11.6%
CC(C)(Sc1ccc(CCN(CCCCC2CCCCC2)C(=O)NC2CCCCC2)cc1)C(=O)O 3%
CC1=C(CC(=O)O)c2cc(F)ccc2/C1=C\c1ccc(S(C)(=O)=O)cc1 13.7%
COc1cc2nc(N3CCN(C(=O)OCc4ccccc4)C(C(=O)NC(C)(C)C)C3)nc(N)c2cc1OC (centres undefined) 0.6%
NC1=NCC2c3ccccc3Cc3ccccc3N12 (centres undefined) 2.9%
Nc1nc(Nc2ccccc2)nc2c1ncn2[C@@H]1O[C@H](CO)[C@H](O)C1O (some centres undefined) 8.8%
COc1cccc2c1[C@@H]1CN(CCCCn3c(=O)[nH]c4c(sc5ncc(-c6ccccc6)nc54)c3=O)C[C@@H]1CO2 47%
CCN(CC)CCNC(=O)c1cc(S(C)(=O)=O)ccc1OC 0.6%
O=C1OC(=O)C2C3CCC(O3)C12 (centres undefined) 9.8%
N=S(=O)([O-])Cc1noc2c1C=C[C+]=C2 9.3%
Clc1cccc(Cl)c1NC1=NCCN1 7.2%
CC(=O)NCCc1c[nH]c2ccc(O)cc12 92.2%
CC1=C(C(=O)O)N2C(=O)[C@@H](NC(=O)C(N)c3ccccc3)[C@H]2SC1 (some centres undefined) 37.1%
CN1C[C@H](C(=O)N[C@]2(C)O[C@@]3(O)[C@@H]4CCCN4C(=O)[C@H](Cc4ccccc4)N3C2=O)C[C@@H]2c3cccc4[nH]cc(c34)C[C@H]21 50.6%
CNCC[C@H](Oc1ccc(C(F)(F)F)cc1)c1ccccc1 0.1%
O=[N+]([O-])c1cccc2c(Br)[nH]nc12 47.4%
O=C(O)[C@@H]1C[C@@H](C(=O)O)N1 4.5%
NC1(C(=O)O)CCCCC1 12.2%
C1CCc2nnnn2CC1 15.2%
NCCC1CCCC(CCN)N1 (centres undefined) 6.6%
COC(=O)[C@H](NC(=O)c1cc(-c2ccccc2)nc2ccccc12)c1ccccc1 4.2%
NCCSSCCN 47.5%
Cc1cc2c(cc1Cl)N(C(=O)Nc1ccnc3ccccc13)CC2 52.9%
c1ccc(-c2ccccn2)nc1 7.1%
COc1ccccc1N1CCN(CCN2C(=O)CC3(CCCC3)CC2=O)CC1 61.3%
Cc1ccccc1C(OCCN(C)C)c1ccccc1 (centres undefined) 2.5%
Cn1c(=O)c2[nH]cnc2n(C)c1=O 20.2%
CCC(NC(C)C)C(O)c1ccc(O)c(O)c1 (centres undefined) 38.5%
O=C1CCC(N2C(=O)c3ccccc3C2=O)C(=O)N1 (centres undefined) 3%
COc1cc2nc(N3CCN(C(=O)c4ccco4)CC3)nc(N)c2cc1OC 5.9%
Cc1cccc(C#Cc2ccccc2)n1 15.5%
COC(=O)C1=C(C)NC(C)=C(C(=O)OC(C)(C)CN(C)CCC(c2ccccc2)c2ccccc2)C1c1cccc([N+](=O)[O-])c1 (centres undefined) 21.8%
C[C@H]1O[C@@H](n2cc(F)c(=O)[nH]c2=O)[C@H](O)[C@@H]1O 20%
NC(N)=NCc1cccc(I)c1 0.4%
c1ccc2c(c1)CC(N1CCN(c3cccc4c3OCCO4)CC1)C2 10.4%
COc1ccc([C@@H]2Sc3ccccc3N(CCN(C)C)C(=O)[C@@H]2OC(C)=O)cc1 10.6%
Nc1ncnc2c1ncn2[C@@H]1O[C@H](COP(=O)(O)OP(=O)(O)OP(=O)(O)OP(=O)(O)OC[C@@H]2O[C@H](n3cnc4c(N)ncnc43)C(O)[C@@H]2O)[C@H](O)C1O (some centres undefined) 11.6%
OC(CN1CCN(c2cccc(Cl)c2)CC1)C(c1ccccc1)c1ccccc1 (centres undefined) 17.3%
O=c1[nH]c(=O)c2nc3ccccc3nc2[nH]1 3.9%
COc1ccccc1CNCCCCCCNCCCCCCCCNCCCCCCCNc1ccccc1OC 0.8%
N#C/C(=C\c1ccc(O)c(O)c1)C(=O)c1ccc(O)c(O)c1 81.2%
Cc1[nH]c(=O)c(C#N)cc1-c1ccncc1 15.5%
C=CCn1c(=O)c2c(nc(-c3ccc(S(=O)(=O)O)cc3)n2C)n(C)c1=O 1.4%
CS(=O)(=O)Nc1ccc([N+](=O)[O-])cc1Oc1ccccc1 97.4%
CCOC(=O)C1=C[C@]2(CC)CCCN3CCc4c(n1c1ccccc41)[C@@H]32 8.5%
CCOC(=O)[C@H](CCc1ccccc1)N[C@@H](C)C(=O)N1[C@H](C(=O)O)C[C@H]2CCCC[C@@H]21 12.1%
Cn1c(=O)c2c(nc(/C=C/c3cccc(Cl)c3)n2C)n(C)c1=O 8.5%
NC(=O)N1c2ccccc2C=Cc2ccccc21 12.3%
CN(C)[C@@H]1C(=O)C(C(N)=O)=C(O)[C@@]2(O)C(=O)C3=C(O)c4c(O)ccc(Cl)c4[C@@H](O)[C@H]3C[C@@H]12 49.5%
NC(=O)NO 11.4%
CN1CC(O)C(O)C(O)C1CO (centres undefined) 11.1%
CCCCCCCCCC[Si](C)(C)CCC(=O)NC(Cc1ccc(C)cc1)c1ccccc1 (centres undefined) 19.6%
O=C(CCc1ccc(O)cc1)c1c(O)cc(O)cc1O 35.5%
CNc1ncnc2c1ncn2[C@@H]1O[C@H](CO)[C@H](O)C1O (some centres undefined) 12%
CC(C)C[C@H]1C(=O)N2CCC[C@H]2[C@]2(O)O[C@](NC(=O)[C@@H]3C=C4c5cccc6[nH]c(Br)c(c56)C[C@H]4N(C)C3)(C(C)C)C(=O)N12 33.5%
CCCn1c(=O)c(C)cn2nc(N)nc12 12.2%
Nc1ccc(N2C(=O)c3ccccc3C2=O)c(Cl)c1 7.7%
COc1ccccc1N1CCN(CCN(C(=O)c2ccc(F)cc2)c2ccccn2)CC1 27.6%
Cc1cc(Cn2cnc3c2C[C@@H](C(=O)O)N(C(=O)C(c2ccccc2)c2ccccc2)C3)ccc1N 29.8%
CNC[C@H](O)c1ccc(O)c(O)c1 53.5%
CC(C)(C)c1ccc(C(O)CCCN2CCC(C(O)(c3ccccc3)c3ccccc3)CC2)cc1 (centres undefined) 6.1%
C[C@](Cc1ccc(O)c(O)c1)(NN)C(=O)O 44.1%
COC(=O)Nc1nc2ccc(C(=O)c3cccs3)cc2[nH]1 12.3%
CCN(CC)CCn1c(=O)c(Cc2ccc(OC)cc2)nc2ccccc21 11.3%
O=C(O)Cc1ccc(O)c(O)c1 52.8%
Ic1ccc(N2CCN(Cc3c[nH]c4ncccc34)CC2)cc1 23.8%
NCCS(=O)(=O)O 9.8%
COC1(C2=NCCN2)COc2ccccc2O1 (centres undefined) 2.6%

inhibition, inactive:
CCCCCCCCCCCCCCCCCCOC[C@H](COP(=O)([O-])OCC[N+](C)(C)C)OC -5.6%
C[C@H](Cc1ccccc1)Nc1ncnc2c1ncn2[C@@H]1O[C@H](CO)[C@H](O)C1O (some centres undefined) -5.3%
CC(O)C(O)[C@H]1CNc2nc(N)[nH]c(=O)c2N1 (some centres undefined) -1.8%
O=C(O)[C@@H]1C[C@H](C(=O)O)N1 -18.8%
Nc1nc2[nH]c(=O)cnc2c(=O)[nH]1 -15.8%
Cc1nc2n(c(=O)c1CCN1CCC(c3noc4cc(F)ccc34)CC1)CCCC2O (centres undefined) 0%
NCC(O)(CS(=O)(=O)O)c1ccc(Cl)cc1 (centres undefined) -0.3%
CC(C)(CO)Cc1cc(C(C)(C)C)c(O)c(C(C)(C)C)c1 -2.3%
CCN(CC)c1ncnc2c1ncn2[C@@H]1O[C@H](COP(=O)(O)OP(=O)(O)C(Br)(Br)P(=O)(O)O)[C@@H](O)[C@H]1O -3%
C[C@H]1CC2C3CCC4=CC(=O)C=C[C@]4(C)[C@@]3(Cl)[C@@H](O)C[C@]2(C)[C@@]1(O)C(=O)CO (some centres undefined) -10.3%
CC(C)NC[C@H](O)COc1ccc(CC(N)=O)cc1 -4.6%
CCOC(=O)C(C)(C)Oc1ccc(Cl)cc1 -1.7%
COC(=O)[C@@H]1[C@H]2C[C@H]3c4[nH]c5ccccc5c4CCN3C[C@@H]2CC[C@@H]1O -38.2%
CCCCCC(O)c1cccc(OCc2ccc3ccccc3n2)c1 (centres undefined) -4.5%
C=C[C@@]1(C)CC(=O)[C@]2(O)[C@@]3(C)[C@H](O)CCC(C)(C)[C@@H]3[C@H](O)[C@H](OC(C)=O)[C@@]2(C)O1 -4.2%
N=C(N)SCCN -3.9%
CC(C)C[C@H](NC(=O)C1OC1C(=O)O)C(=O)NCCCCN=C(N)N (some centres undefined) -7.9%
CCN(CC)CCNC(=O)c1ccc(NC(C)=O)cc1 -4.7%
COc1cc(SC)ccc1C(=O)N1CCC(Cc2ccccc2)CC1 -5.8%

Source: PubChem BioAssay AID1347420 (Sanford-Burnham Center for Chemical Genomics, 2020)
